Bioassay records deposited in PubChem BioAssay by several laboratories.
CTSL1 counter: Fasciola hepatica cathepsin L1 inhibitors, primary screen, counter-screen for PFM18AAP inhibitor project, biochemical, QFRET, fluorogenic peptide substrate | inhibition, % at 5.96 µM | recombinant F. hepatica cathepsin L1, Z-Leu-Arg-MCA fluorescence | 300,000 compounds, 0.49% hits | AID 1906, 2009;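 active = inhibition above the mean of all tested compounds plus 3 SD, set per screening campaign, cut at about 17% in these data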;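 also: 0% = plate median of test compound wells and 100% = 1 µM Z-Phe-Ala-diazomethylketone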
Rpn11 inh: Rpn11 (PSMD14) deubiquitinase inhibitors, primary screen, biochemical, fluorescence polarization, uHTS; 26S proteasome non-ATPase regulatory subunit 14 (Homo sapiens), O00487; human 26S proteasome, Ub4-pepOG fluorescence polarization; 20S core pre-blocked with epoxomicin; inhibition, % at 20 µM; 360,000 compounds, 0.59% hits;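 active = inhibition at 20 µM, scaled to each plate's controls, above about 33%, limit read from the data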
CendR NRP1 mod: modulators of CendR peptide binding to NRP-1, primary screen, biochemical, fluorescence polarization, uHTS. Neuropilin-1 (Homo sapiens), O14786. FAM-RPARPAR peptide binding to NRP-1. 360,000 compounds, 0.85% hits. inhibition, % at 25 µM;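 active = inhibition or corrected inhibition above about 18%, plus a signal ratio from 0.5 to 1.5, limit read from the data, passing the limit was not always enough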
Target sequence (O14786 whole entry, looked up): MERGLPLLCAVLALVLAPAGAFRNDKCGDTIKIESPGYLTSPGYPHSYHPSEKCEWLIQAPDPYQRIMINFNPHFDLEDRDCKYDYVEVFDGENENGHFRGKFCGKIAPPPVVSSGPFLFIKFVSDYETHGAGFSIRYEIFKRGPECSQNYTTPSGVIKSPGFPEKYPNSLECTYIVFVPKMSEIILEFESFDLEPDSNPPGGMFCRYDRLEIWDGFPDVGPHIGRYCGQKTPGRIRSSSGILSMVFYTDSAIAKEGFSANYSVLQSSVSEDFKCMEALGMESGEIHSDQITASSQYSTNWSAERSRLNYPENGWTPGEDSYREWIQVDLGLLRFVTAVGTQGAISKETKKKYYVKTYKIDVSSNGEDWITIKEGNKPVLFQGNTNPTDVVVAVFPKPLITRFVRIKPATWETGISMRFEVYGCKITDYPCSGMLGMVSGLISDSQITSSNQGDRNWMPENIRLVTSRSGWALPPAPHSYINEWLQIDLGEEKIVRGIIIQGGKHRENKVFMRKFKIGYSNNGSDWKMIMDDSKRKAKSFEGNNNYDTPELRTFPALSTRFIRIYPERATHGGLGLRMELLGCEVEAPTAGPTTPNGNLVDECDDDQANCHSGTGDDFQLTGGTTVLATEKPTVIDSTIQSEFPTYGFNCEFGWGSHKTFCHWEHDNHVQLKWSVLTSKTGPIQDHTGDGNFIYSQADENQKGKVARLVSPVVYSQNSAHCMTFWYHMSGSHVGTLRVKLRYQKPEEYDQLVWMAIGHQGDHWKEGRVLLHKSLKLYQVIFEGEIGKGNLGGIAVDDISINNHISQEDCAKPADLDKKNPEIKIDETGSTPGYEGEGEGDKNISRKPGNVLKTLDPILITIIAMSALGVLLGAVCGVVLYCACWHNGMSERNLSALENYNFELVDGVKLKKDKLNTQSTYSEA
HNF4A DNA FP: change in binding of human HNF4A to DNA, primary screen, biochemical, fluorescence polarization, FITC-DNA; 360,000 compounds, 0.3% hits; activity change, % at 10 µM; Hepatocyte nuclear factor 4-alpha (Homo sapiens), P41235; 1 h; in the data active = activity change above about 30%, passing the limit was not always enough
PHOSPHO1 block: PubChem AID 1565 | inhibition, % at 13.3 µM | recombinant PHOSPHO1, absorbance phosphatase assay | Phosphoethanolamine/phosphocholine phosphatase (Homo sapiens), Q8TCT1 | 290,000 compounds, 1.1% hits; in the data active = inhibition above about 60%
TPT1 inhibitor: Candida albicans TPT1 enzyme inhibitors, primary screen, biochemical, fluorescence polarization; recombinant caTPT1, FP RNA substrate dephosphorylation; inhibition, % at 5 µM; 300,000 compounds, 0.81% hits; AID 1962, 2009;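 active = inhibition above the mean of all tested compounds plus 3 SD, set per screening campaign, cut at about 24% in these data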;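 also: plate controls were DMSO alone for no effect and ferristatin control at 100 nM for full effect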
Starred values were filed as active, the others as inactive; x = no result given. This is a sample that favours compounds with a hit; in the whole collection about 3.3% have one here.

SMILES	CTSL1 counter	Rpn11 inh	CendR NRP1 mod	HNF4A DNA FP	PHOSPHO1 block	TPT1 inhibitor
C=CCN1C=C2C(=O)C(C)(OC(=O)c3cccs3)C(=O)C=C2C=C1CCCC(=O)OC (centres undefined)	2	-12	28*	-1	26	-2
CC1(C)OC(c2ccccc2)=C/C(=C/C=C2C(=O)c3ccccc3C2=O)O1	1	25	-74	84*	-12	-5
CCOC(=O)CN1C(=O)N[C@@H](c2ccccc2)[C@H](C(C)=O)[C@H]1C	1	2	25*	3	x	1
O=[N+]([O-])c1ccc(NNC(=S)Nc2ccccc2)cc1	-1	0	-14	-1	86*	4
COc1ccc(OC)c(Nc2nc(-c3cccs3)cs2)c1	-2	29	5	2	-3	2
CCOC(=O)Cc1c(C)c2c(C)[nH]nc2oc1=O	2	2	43*	-1	-3	0
O=C(O)CCNc1ccc(NCCC(=O)O)c2c1C(=O)c1ccccc1C2=O	5	-154	46*	-76	11	-35
Fc1ccc(-c2nnc3ccc(N4CCCC4)nn23)cc1	-3	1	2	6	-3	1
CCOc1cc(CNn2cn[nH]c2=S)cc(Cl)c1OCc1ccccc1F	-3	-1	-7	1	14	-3
Cc1cc(=O)n2nc(N3CCCC(C(=O)N4CCN(c5ccccc5)CC4)C3)sc2n1 (centres undefined)	17*	-5	7	3	-29	-2
Cc1ccc(C)c(NC(=O)CSc2nc3nc(-c4cccs4)cc(C(F)(F)F)c3c(=O)[nH]2)c1	5	14	-18	-1	6	0
CCc1nc2c(OCc3ccc(C(=O)OC)cc3)cccn2c1N(C)C(=O)CC(C)C	x	2	26*	0	x	x
O=C(COC(=O)c1ccc([N+](=O)[O-])s1)NC(=O)NCc1ccccc1	18*	-1	-32	-3	49	0
Fc1ccccc1CSc1ncnc2sc3c(c12)CCCC3	1	-1	-2	3	-17	3
Cc1ccc(/C=C/C2=NN(C)C(=O)CC2)cc1	0	4	36*	-1	28	-6
O=C(NNC(=O)c1csc(-c2cnccc2C(F)(F)F)n1)c1ccc(C(F)(F)F)cc1	23*	8	1	5	-3	2
FC(F)(F)c1cccc(-n2cccc2/C=N/n2cnnc2)c1	-1	1	-8	6	94*	-1
Cc1ccc(S(=O)(=O)N2CCN(C(=S)NCc3ccc4c(c3)OCO4)CC2)cc1	-1	13	17	1	48	7
Cc1c(C)n2c(SCC(=O)NC3CCCCC3)nnc2[nH]c1=O	-2	-4	-6	-7	x	-4
Cc1ccc(Cl)cc1NS(=O)(=O)c1ccc2oc(=O)ccc2c1	-1	3	-2	3	14	0
CCN1/C(=C/c2ccc3cc(C)ccc3[n+]2CC)Sc2cc(C)ccc21	x	x	-232	109*	-112	x
C/C(N)=C(/C#N)C(=O)COC(=O)c1ccccc1C(=O)c1ccc(C)cc1	0	3	-2	3	36	4
CCOC(=O)C1=C(O)C(=O)N(c2ccc(S(N)(=O)=O)cc2)C1c1cccc([N+](=O)[O-])c1 (centres undefined)	-3	1	15	2	12	2
C(=N\N1CCN(Cc2ccccc2)CC1)/c1ccc(-c2ccccc2)cc1	17*	-3	3	6	8	0
CCOC(=O)/C(C(N)=NCC(C)C)=C(/O)c1ccccc1	3	-9	5	3	61*	2
SMILES	CTSL1 counter	Rpn11 inh	CendR NRP1 mod	HNF4A DNA FP	PHOSPHO1 block	TPT1 inhibitor
COc1ccc(C(=O)Nc2cc3c(oc2=O)CCCC3=O)cc1	2	0	-17	-12	28	1
Cc1ccc(OCc2cc(C(=O)N3CCN(C4CCCCC4)CC3)no2)cc1C	-1	2	5	4	32	3
CC(C)[C@H](NC(=O)C1CC(=O)N(c2ccc3c(c2)OCCO3)C1)C(=O)NC1CCCC1 (some centres undefined)	-1	3	-9	7	2	1
CCOC(=O)Cc1csc(NC(=O)CSc2ncnc3c2cnn3-c2ccccc2Cl)n1	x	0	21*	0	11	x
CCOC(=O)c1c2ccc(OCC(=O)NN)cc2n2ccccc12	3	-19	26*	-15	32	-20
CCN1C(=O)/C(=C2/SC(C)=C(C)N2CC)SC1=S	-1	8	-69	1	80*	7
O=C(NCc1ccc(F)cc1)C(Cc1ccccc1)n1cccc1 (centres undefined)	0	4	4	0	23	-2
COc1cc(S(=O)(=O)NC2CCCCC2C)ccc1F (centres undefined)	-2	-17	7	3	5	2
CC(C)c1cccc(-c2csc(C(C)(O)c3ccc(F)c(F)c3)n2)c1 (centres undefined)	x	6	16	0	x	x
CN(C)c1cc(-c2ccc(Br)cc2)oc(=O)c1Cl	1	7	-4	0	12	0
COc1cccc(-c2ncc3ccccc3c2COC(=O)c2ccc(C(F)(F)F)cc2)c1	x	10	29*	0	x	x
COc1ccc(OC)c(-n2c(=S)[nH]c3c(sc(=S)n3-c3ccccc3C)c2=O)c1	1	-2	2	-7	-14	-2
CCOC(=O)N1CCC(NC(=O)C(CC(C)C)NC(=O)C2CCCCC2)CC1 (centres undefined)	3	-5	5	1	-15	-3
Cc1nc(Cc2nnc(SC(C)C(=O)N3c4ccccc4NC(=O)C3(C)C)o2)cs1 (centres undefined)	x	0	3	1	x	x
CCCC(=O)Nc1ncnc2c1ncn2[C@@H]1O[C@@H]2COP(=O)(O)O[C@H]2[C@H]1OC(=O)CCC	1	3	-8	0	4	-2
Cc1ccc2[nH]c3c(=O)n(CC(=O)NCCCN(C)Cc4ccccc4)ncc3c2c1	-1	-2	0	4	43	-6
N=c1c(S(=O)(=O)c2ccc(Br)cc2)cc2c(=O)n3ccccc3nc2n1C1CCCC1	-5	14	-17	1	18	4
Clc1ccc(C[n+]2cc(-c3ccccc3)n3c2CCCCC3)c(Cl)c1	1	-20	-6	-1	60*	-2
COc1ccc(N2C(=O)C3C4C=CC(CC4)C3C2=O)c([N+](=O)[O-])c1 (centres undefined)	-1	2	10	-1	-2	1
COC1=C/C(=C/c2c(N)n3nc(-c4ccc(C)cc4)sc3nc2=O)C=CC1=O	x	x	-318	60*	15	x
O=C(O)Cn1cc(C(=S)N2CCOCC2)c2ccccc21	1	0	0	-1	88*	-1
